Assay results reported in PubChem BioAssay (NCI).
Compounds without any hit were thinned out: in the full panel of roughly 83,000, 20% have a hit.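 Single-concentration screen, 48 h exposure, 96-well plates. Endpoint: percent growth. Below 10 = active.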 Calls of active or inactive are those of the source.

Assays:
Test in all cases: NCI-60 one-dose screen, 48 h (100 = growth as untreated, 0 = no growth, -100 = all killed)
[1] = system: NCI-H226 lung; details: 10 µM
[2] = system: NCI-H322M lung; details: 10 µM
[3] = system: HOP-62 NSCLC; details: 10 µM
[4] = system: NCI-H460 lung; details: 10 µM
[5] = system: NCI-H522 lung; details: 10 µM
[6] = system: A549/ATCC NSCLC; details: 10 µM
[7] = system: COLO 205 colon; details: 10 µM
[8] = system: DU-145 prostate; details: 10 µM
[9] = system: SF-268 CNS; details: 10 µM
[10] = system: SF-295 CNS; details: 10 µM
[11] = system: SF-539 CNS; details: 10 µM
[12] = system: UACC-257 melanoma; details: 10 µM
[13] = system: HT29 colon; details: 10 µM
[14] = system: SNB-75 CNS; details: 10 µM
[15] = system: U251 CNS; details: 10 µM
[16] = system: PC-3 prostate; details: 10 µM
[17] = system: SK-MEL-5 melanoma; details: 10 µM
[18] = system: UACC-62 melanoma; details: 10 µM
[19] = system: SK-MEL-2 melanoma; details: 10 µM
[20] = system: HL-60(TB) leukemia; details: 10 µM unless noted

Measured: growth

O=C(/C=C/c1ccccc1Cl)c1nc2ccccc2n1Cc1ccc(F)cc1
active: [1] -75.1% | [2] -42.1% | [3] -77.5% | [4] -54.6% | [5] -81.2% | [6] -44.3% | [7] -83.5% | [8] -34.8% | [9] -2.61% | [10] -86.8% | [11] -94.4% | [12] -61.1% | [13] -85.6% | [14] 6.88% | [15] -87.5% | [16] -57.3% | [17] -86.5% | [18] -93.2% | [19] -68.5% | [20] -38.4%

CC[C@@]12CC(C(=O)OC)=C3Nc4cc5c(cc4[C@@]34CCN(C[C@H]3O[C@H]31)[C@@H]24)[C@@H]1[C@H](O5)[C@@H](O)[C@@]2(CC)CC(C(=O)OC)=C3Nc4cc(OC)ccc4[C@@]34CCN1[C@@H]24
active: [1] -4.56% | [5] 2.96% | [7] -59.1% | [10] 0.382% | [14] -4.82% | [17] -85.1% | [18] 3% | [19] -12% | [20] -17%
inactive: [2] 25.1% | [3] 21.5% | [4] 15.9% | [6] 25.7% | [8] 50.7% | [9] 38.5% | [11] 21.7% | [12] 54.3% | [13] 10.7% | [15] 17.2% | [16] 22.2%

C[C@H]1[C@@H](Oc2ccc(-c3cn(-c4ccnc5cc(Cl)ccc45)nn3)cc2)O[C@@H]2OC3(C)CC[C@H]4[C@H](C)CC[C@@H]1[C@@]24OO3
inactive: [1] 48.2% | [2] 69.3% | [3] 46.3% | [4] 25.3% | [6] 35.2% | [8] 51.6% | [9] 46.3% | [10] 37.6% | [11] 30.5% | [12] 41.1% | [13] 22.3% | [14] 61.6% | [15] 39.1% | [16] 29.2% | [17] 20.3% | [18] 21.2%
active: [5] 2.18% | [7] -50% | [19] 7.17% | [20] 6.05%

CC[C@]12C=CCN3CC[C@@]4(c5ccc(OC)cc5N(C)[C@H]4[C@@](O)(C(=O)OC)[C@@H]1OC(=O)CCC[P+](c1ccc(F)cc1)(c1ccc(F)cc1)c1ccc(F)cc1)[C@@H]32
active: [5] -17.7% | [7] -19% | [12] -34.3% | [17] -38.3% | [18] -59.5% | [19] -46.9% | [20] -22.9%
inactive: [1] 46.9% | [2] 65.2% | [3] 64% | [4] 30.9% | [6] 54.5% | [8] 47.7% | [9] 42.3% | [10] 85% | [11] 24.2% | [13] 15.7% | [14] 39.9% | [15] 18.5% | [16] 16.7%

CCOP(=O)(OCC)C(NC(C)=O)C(=O)SCCN (stereo not given)
inactive: [1] 106% | [2] 102% | [3] 107% | [4] 121% | [5] 98.7% | [6] 107% | [7] 128% | [8] 122% | [9] 125% | [10] 93.2% | [11] 97.5% | [12] 96.2% | [13] 113% | [14] 99.1% | [15] 106% | [16] 116% | [17] 99.1% | [18] 95.8% | [19] 112% | [20] 99.2%

COc1cc2cc(C(=O)N3C[C@@H](CCl)c4c3cc(OC(=O)N3CCN(C)[C@@H]5CSSC[C@H]53)c3ccccc43)[nH]c2c(OC)c1OC
active: [1] -42.7% | [2] -12.4% | [3] -19.1% | [4] -68.9% | [5] -68% | [6] -58.4% | [7] -59.2% | [8] 1.52% | [9] 2.46% | [10] -43.2% | [11] -96% | [12] -46.3% | [13] -50.7% | [14] -74.3% | [15] -14.6% | [16] -24.8% | [17] -100% | [18] -92.9% | [19] -91.8% | [20] -43.4%

COC(=O)c1ccc(-n2cc(CCCN(CCNc3ccnc4cc(Cl)ccc34)C(=O)CCC(=O)O[C@@H]3O[C@@H]4OC5(C)CC[C@H]6[C@H](C)CC[C@@H]([C@H]3C)[C@@]46OO5)nn2)cc1
active: [5] 7.38% | [13] 5.91% | [17] -70.1% | [20] -30.7%
inactive: [1] 48.4% | [2] 71% | [3] 64.5% | [4] 52.1% | [6] 44.4% | [7] 14.8% | [8] 59.8% | [9] 59.2% | [10] 43.8% | [11] 39% | [12] 35% | [14] 67.3% | [15] 53.3% | [16] 39.7% | [18] 36.8% | [19] 29.4%
